Measurements from PubChem BioAssay (NCI).
This is part of a sample that, as a whole, favours compounds with a hit. Of some 83,000 tested, about 20% had one in any assay.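 Testing used 96-well plates and a 48-hour single-concentration exposure. Example: -40 means 40% of the starting cells died.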 Unmarked numbers belong to inactive results. Calls of active or inactive are those of the source. Rule for the calls: active = growth percent below 10; inactive = the rest.

System: HL-60(TB) leukemia
Test: NCI-60 one-dose screen, 48 h (100 = growth as untreated, 0 = no growth, -100 = all killed)
Conditions: 10 µM unless noted

Which growth does the source give for COc1nc(OC)nc(-c2cc(C(=O)c3ccc(Br)cc3)n3cc(C)cc(C)c23)n1 here?
The growth was 99%.

O=C1N=c2cc3c(cc2=C/C1=C/c1sc(=S)n(CCc2ccc(O)cc2)c1O)OCCO3 was tested. Which growth did it give?
Its growth is 48.1%.

COc1cccc(NC(=O)c2sc3nc(C)c(C(C)=O)cc3c2N)c1 was tested. Which growth did it give?
Its growth is 6.61% (active).

Which growth does the source give for CC(=O)Nc1cc2c(cc1Cl)Cc1cc(Cl)ccc1-2 here?
The growth was 114%.

How did the growth turn out when O=C(N=c1n(-c2ccccc2)nc2n1CCN2C1=NCCN1C(=O)c1ccc(Cl)cc1)c1ccc(Cl)cc1 was run?
Its growth is 51.2%.

Which growth does the source give for CCn1c(CN2CCN(Cc3ccccc3)CC2)nc2cc(NC(=O)c3cccs3)ccc21 here?
Its growth is -51.2% (active).

With Cc1c(Cl)cccc1NC(=O)c1sc2nc3c(cc2c1N)CN(Cc1ccccc1)CC3 as the compound, how does the growth read?
The growth was -22.9% (active).

How did the growth turn out when CCNc1nc(C(F)(F)F)nc2c1sc(=S)n2-c1ccccc1 was run?
Its growth is 98.9%.

CCN1C(=O)CC(SC2CC(=O)N(CC)C2=O)C1=O (stereo not given) was tested. Which growth did it give?
Its growth is 79.9%.

Which growth does the source give for COc1ccccc1CNc1c2ccccc2nc2ccccc12 here?
Its growth is 44.8%.

For O=CCCCC(O)C=O (stereo not given), which growth is on record?
Its growth is 92.2%.

O=C(c1ccccc1)c1ccco1 was tested. Which growth did it give?
The growth was 86.1%.

How did the growth turn out when Cc1csc(-c2nnc(Nc3ccc(Oc4ncccc4-c4ccnc(N)n4)cc3)c3ccccc23)c1 was run?
The growth was 12.9%.

With C[C@H]1[C@H](C)CC[C@]2(C(=O)OCCOCCOCC[P+](c3ccccc3)(c3ccccc3)c3ccccc3)CC[C@]3(C)C(=CC[C@@H]4[C@@]5(C)CC[C@H](OC(=O)C(Cl)Cl)C(C)(C)[C@@H]5CC[C@]43C)[C@H]12 as the compound, how does the growth read?
Its growth is -48.3% (active).

With CC1(C)CN(c2cnc(C(=O)Nc3cc(F)cc4cccnc34)cn2)CCN1 as the compound, how does the growth read?
The growth was 11.7%.

Which growth does the source give for COc1ccc(NC(=O)c2cccc(C3CCc4c(cc(OC)c(OC)c4OC)O3)c2)cc1 (stereo not given) here?
Its growth is -8.38% (active).

COC(=O)[C@]1(C)CC[C@]2(C)CC[C@]3(C)C(=CC(=O)[C@@H]4[C@@]5(C)CCC(=O)NC(C)(C)[C@@H]5CC[C@]43C)[C@@H]2C1 was tested. Which growth did it give?
Its growth is 1.31% [100 µM] (active).

For COc1cccc(/C=N/NC(=O)c2cnn3c2NC(c2ccccc2)C3)c1Oc1ccccc1 (stereo not given), which growth is on record?
Its growth is 74.6%.

For CC(=O)Oc1csc(N(C(C)=O)c2cccc(C(F)(F)F)c2)n1, which growth is on record?
Its growth is 107%.

With COc1ccc(-c2nc(Cl)c3c(C)nn(-c4ccc(F)cc4)c3n2)cc1 as the compound, how does the growth read?
The growth was 98.3%.

With CCN(CC)S(=O)(=O)c1cccc([N+](=O)[O-])c1 as the compound, how does the growth read?
The growth was 95.5%.

How did the growth turn out when Cc1ccc(NC(=S)NNC(=S)Nc2ccc(C)cc2)cc1 was run?
The growth was 44.7%.

Which growth does the source give for C=CCOc1cccc(/C=C/C(=O)c2sc(Nc3cccnc3)nc2C)c1 here?
The growth was 43.3%.

CCCCCCCCC(C)C(=O)N1CCCC1C(=O)N1C(CC(=O)CC)CC(C)CC1C(=O)NC(C)C(=O)NC(C)(C)C(=O)NC(C)(C)C(=O)NC(C(=O)NC(C)C(=O)NC(C)(C)C(=O)NC(C)(C)C(=O)NC(C)CN(C)CCO)C(C)CC (stereo not given) was tested. Which growth did it give?
The growth was -51.8% (active).

How did the growth turn out when Cc1[nH]c(C(=O)Nc2ccc(C(=O)N3CCNCC3)cc2OC(C)C)c(Cl)c1Cl was run?
The growth was 57.4%.

For CN1CCN(Cc2ccc(NC(=O)c3cncc(C#Cc4cnc(N)c5cnccc45)c3)cc2C(F)(F)F)CC1, which growth is on record?
The growth was -25% (active).

Which growth does the source give for O=C(N/N=C/C[C@@H]1[C@@H](/C=C/[C@@H](O)COc2cccc(Cl)c2)[C@H](O)C[C@@H]1O)c1ccncc1 here?
Its growth is 87.5%.

How did the growth turn out when COc1ccc2c(c1)C(C)Cc1c(ncnc1-n1cnc3cc(C)ccc31)N2C (stereo not given) was run?
The growth was -25.8% (active).

Which growth does the source give for O=C1/C=C/[C@@H](O)[C@@H]2C[C@@H](O)C[C@H]2/C=C/CCC[C@H](CCc2ccccc2)O1 here?
The growth was 3.95% (active).

With C1CCc2onc(-c3noc4c3CCCCC4)c2CC1 as the compound, how does the growth read?
The growth was 102%.

How did the growth turn out when CCCCN(CCC#N)C(N)=O was run?
Its growth is 99.6%.

For Cn1cc(-c2csc(-c3c[nH]c4ncccc34)n2)c2cc(Br)cnc21, which growth is on record?
The growth was 87.6%.

For CC(C)(C)C(=O)OCOP(=O)(OCOC(=O)C(C)(C)C)C1CCCN(OC(=O)c2ccccc2)C1=O (stereo not given), which growth is on record?
The growth was 35.1%.

How did the growth turn out when O=C1CCC/C=C\C[C@H]2C=CC(=O)/C2=C/C[C@H](CCc2cccc(C(F)(F)F)c2)O1 was run?
The growth was -25.5% (active).

COc1ncc(-c2ccc3ncnc(Nc4cccc(Cl)c4)c3c2)cc1NS(=O)(=O)C1CC1 was tested. Which growth did it give?
Its growth is 36.7%.

Which growth does the source give for CCCN1C(=O)CSC1=Nc1ccc2cc3ccc(N=C4SCC(=O)N4CCC)cc3nc2c1 here?
Its growth is 8.32% (active).

How did the growth turn out when CSc1nc(C)c([N+](=O)[O-])c(N)n1 was run?
The growth was 90.2%.

Which growth does the source give for COc1cc2c(cc1OCCCN1CCN(c3ncnc4ccccc34)CC1)N=CC1CCCN1C2=O (stereo not given) here?
The growth was -53.2% (active).

How did the growth turn out when C=C1C(=O)O[C@H]2[C@H]1CC/C(Cn1cc(-c3ccsc3)nn1)=C\CC[C@@]1(C)O[C@@H]21 was run?
The growth was -23.5% (active).

With O=C1c2c(O)cc(O)cc2OC(c2ccc(O)c(O)c2)C1O (stereo not given) as the compound, how does the growth read?
Its growth is 110%.
